# Many of the other results were omitted from the sample, so the strongest signals are more common in it than they were.
# B1: HPA (Helix pomatia), Q2F1K8 (protein)
# chain: MQAFYSGLLLLCVVAFAAAQRVQSGKIDCGNDAGWAKVPSDDPGRDNTRELAKNITFASPYCRPPVVLLSITQLDVEQSQNLRVIARLYSVSPTGFKASCYTWHNTKVYSMSISWISIENY
# How the values were obtained:
# Test in all cases: glycan array binding signal (z-score within array); higher = stronger binding
# Details in all cases: glycan notation: IUPAC condensed, linker removed
# [1] = biological target: Gal(b1-4)GlcNAc(b1-3)[Gal(b1-4)GlcNAc(b1-6)]GalNAc
# Method in brief: (§1)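 The binding signal is a Z-score computed within each array. Data were drawn from 3228 arrays in the Consortium for Functional Glycomics database, restricted to those with a known protein sequence. Scores were averaged over arrays of the same protein sequence at different concentrations or buffers, and over linkers, and negative values can be taken as non-binding.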
# [2] = biological target: Gal(b1-4)GlcNAc(b1-6)[Gal(b1-3)]GalNAc
# Method in brief: as §1
# [3] = biological target: Gal6S(b1-3)GlcNAc6S
# Method in brief: as §1
# [4] = biological target: GalNAc(a1-3)Gal
# Method in brief: as §1
# [5] = biological target: GalNAc(a1-3)GalNAc
# Method in brief: as §1
# [6] = biological target: GalNAc(a1-3)GalNAc(a1-3)Gal(a1-4)Gal(b1-4)GlcNAc
# Method in brief: as §1
# [7] = biological target: GalNAc(a1-3)GalNAc(b1-3)Gal(a1-4)Gal(b1-4)Glc
# Method in brief: as §1
# [8] = biological target: GalNAc(b1-3)GalNAc
# Method in brief: as §1
# [9] = biological target: GlcA3S(b1-3)Gal(b1-4)GlcNAc(b1-3)Gal(b1-4)Glc
# Method in brief: as §1
# [10] = biological target: GlcNAc(b1-2)Man(a1-3)[GlcNAc(b1-4)][GlcNAc(b1-2)Man(a1-6)]Man(b1-4)GlcNAc(b1-4)[Fuc(a1-6)]GlcNAc
# Method in brief: as §1
# [11] = biological target: GlcNAc(b1-4)GlcNAc(b1-4)GlcNAc(b1-4)GlcNAc(b1-4)GlcNAc
# Method in brief: as §1
# [12] = biological target: GlcNAc(b1-6)Gal(b1-4)GlcNAc
# Method in brief: as §1
# [13] = biological target: GlcNAc3Prop(b1-4)GlcNAc
# Method in brief: as §1
# [14] = biological target: Kdn(a2-6)Gal(b1-4)GlcNAc
# Method in brief: as §1
# [15] = biological target: Man(a1-2)Man(a1-3)[Man(a1-2)Man(a1-6)]Man
# Method in brief: as §1
# [16] = biological target: Neu5Ac(a2-3)Gal(b1-3)GalNAc6S
# Method in brief: as §1
# [17] = biological target: Neu5Ac(a2-3)Gal(b1-3)GlcNAc(b1-2)Man(a1-3)[Neu5Ac(a2-3)Gal(b1-3)GlcNAc(b1-2)Man(a1-6)]Man(b1-4)GlcNAc(b1-4)GlcNAc
# Method in brief: as §1
# [18] = biological target: Neu5Ac(a2-3)Gal(b1-3)GlcNAc6S
# Method in brief: as §1
# [19] = biological target: Neu5Ac(a2-3)Gal(b1-3)[Fuc(a1-4)]GlcNAc(b1-3)Gal(b1-4)[Fuc(a1-3)]GlcNAc
# Method in brief: as §1
# [20] = biological target: Neu5Ac(a2-3)Gal(b1-4)GlcNAc(b1-2)Man
# Method in brief: as §1
# [21] = biological target: Neu5Ac(a2-3)Gal(b1-4)GlcNAc(b1-2)[Neu5Ac(a2-3)Gal(b1-4)GlcNAc(b1-6)]Man(a1-6)[Neu5Ac(a2-3)Gal(b1-4)GlcNAc(b1-2)Man(a1-3)][GlcNAc(b1-4)]Man(b1-4)GlcNAc(b1-4)GlcNAc
# Method in brief: as §1
# [22] = biological target: Neu5Ac(a2-3)Gal(b1-4)[Fuc(a1-3)]GlcNAc(b1-3)Gal(b1-4)GlcNAc
# Method in brief: as §1
# [23] = biological target: Neu5Ac(a2-3)Gal6S(b1-4)GlcNAc
# Method in brief: as §1
# [24] = biological target: Neu5Ac(a2-3)[Neu5Ac(a2-6)]GalNAc
# Method in brief: as §1
# [25] = biological target: Neu5Ac(a2-6)Gal(b1-4)GlcNAc(b1-3)Gal(b1-4)GlcNAc(b1-2)Man(a1-3)[Neu5Ac(a2-6)Gal(b1-4)GlcNAc(b1-3)Gal(b1-4)GlcNAc(b1-2)Man(a1-6)]GalNAc
# Method in brief: as §1
# [26] = biological target: Neu5Ac(a2-6)GalNAc(b1-4)GlcNAc6S
# Method in brief: as §1
# [27] = biological target: Neu5Ac(a2-6)GlcNAc(b1-4)GlcNAc
# Method in brief: as §1
# [28] = biological target: Neu5Ac(a2-8)Neu5Ac(a2-3)Gal(b1-4)GlcNAc
# Method in brief: as §1
binder,measurement,setting,value
B1,glycan array binding signal (z-score),[1],-0.304
same,glycan array binding signal (z-score),[2],-0.255
same,glycan array binding signal (z-score),[3],-0.301
same,glycan array binding signal (z-score),[4],2.85
same,glycan array binding signal (z-score),[5],3.28
same,glycan array binding signal (z-score),[6],3.71
same,glycan array binding signal (z-score),[7],7.34
same,glycan array binding signal (z-score),[8],0.839
same,glycan array binding signal (z-score),[9],-0.351
same,glycan array binding signal (z-score),[10],-0.214
same,glycan array binding signal (z-score),[11],-0.314
same,glycan array binding signal (z-score),[12],-0.35
same,glycan array binding signal (z-score),[13],-0.979
same,glycan array binding signal (z-score),[14],-0.242
same,glycan array binding signal (z-score),[15],-0.231
same,glycan array binding signal (z-score),[16],-0.272
same,glycan array binding signal (z-score),[17],-0.195
same,glycan array binding signal (z-score),[18],-0.281
same,glycan array binding signal (z-score),[19],-0.105
same,glycan array binding signal (z-score),[20],-0.116
same,glycan array binding signal (z-score),[21],-0.361
same,glycan array binding signal (z-score),[22],0.04
same,glycan array binding signal (z-score),[23],-0.242
same,glycan array binding signal (z-score),[24],-0.294
same,glycan array binding signal (z-score),[25],0.201
same,glycan array binding signal (z-score),[26],-0.275
same,glycan array binding signal (z-score),[27],-0.359
same,glycan array binding signal (z-score),[28],-0.323
